Results filed as inconclusive are left out. The source made the active and inactive calls. The calls were made as follows: active = hit-call score of the fitted dose curve at least 0.9, where 1 is the maximum; inconclusive = response in the unintended direction; inactive = score below 0.9.
Tests used:
[1] = Tanguay_ZF_120hpf_YSE_legacy: (Legacy) Oregon State University Tanguay Lab 120 Hour Post-fertilization zebrafish Assay for Yolk Sac Edema (AID 2283634);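 as to AC50: actives raise the incidence of yolk sac edema above the DMSO baseline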
Summary of the method: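 Readout: presence or absence of yolk sac edema at 120 hpf, fitted upward against DMSO controls. Exposure ran statically from 6 hpf in dechorionated embryos kept at 28C.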

[2] = Tanguay_ZF_120hpf_AXIS_legacy: (Legacy) Oregon State University Tanguay Lab 120 Hour Post-fertilization zebrafish Assay for Body Axis Malformation (AID 2283635);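 as to AC50: potency for an increased fraction of larvae scored with body axis malformation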
Summary of the method: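 Static 6–120 hpf chemical exposure of dechorionated wild-type 5D zebrafish, one per well at 28C; morphology endpoint scored binary at 120 hpf relative to DMSO control.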

[3] = Tanguay_ZF_120hpf_EYE_legacy: (Legacy) Oregon State University Tanguay Lab 120 Hour Post-fertilization zebrafish Assay for Eye Malformation (AID 2283636);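 also: binary presence or absence of eye malformation scored by brightfield in 120 hpf larvae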
Summary of the method: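 Dechorionated Tropical 5D zebrafish embryos, one per well from 6 hpf, static exposure to 120 hpf at 28C, 0.64% DMSO. Eye malformation scored present/absent by brightfield; dead embryos not scored.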

[4] = Tanguay_ZF_120hpf_SNOU_legacy: (Legacy) Oregon State University Tanguay Lab 120 Hour Post-fertilization zebrafish Assay for Snout Malformation (AID 2283637)
Summary of the method: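 Dechorionated tropical 5D wild-type zebrafish embryos exposed statically from 6 to 120 hpf at 28C, one per well, in 0.64% DMSO. Snout malformation scored as present/absent by brightfield at 120 hpf; dead embryos not scored.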

[5] = Tanguay_ZF_120hpf_JAW_legacy: (Legacy) Oregon State University Tanguay Lab 120 Hour Post-fertilization zebrafish Assay for Jaw Malformation (AID 2283638);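 as to AC50: active means more embryos with jaw malformation than DMSO controls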
Summary of the method: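 Static waterborne exposure of dechorionated wild-type (Tropical 5D) zebrafish from 6 to 120 hpf at 28C, 0.64% DMSO vehicle; 5uM trimethyltin chloride served as positive control. Jaw morphology recorded as binary at 120 hpf.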

[6] = Tanguay_ZF_120hpf_PE_legacy: (Legacy) Oregon State University Tanguay Lab 120 Hour Post-fertilization zebrafish Assay for Pericardial Edema (AID 2283640);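 as to AC50: potency for increased incidence of pericardial edema versus DMSO baseline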
Summary of the method: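 Read-out is the presence or absence of pericardial edema at 120 hpf under brightfield, with gain of signal fitted against DMSO controls. Larvae (5D wild-type) were statically exposed at 28C with 0.64% final DMSO.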

[7] = Tanguay_ZF_120hpf_BRAI_legacy: (Legacy) Oregon State University Tanguay Lab 120 Hour Post-fertilization zebrafish Assay for Brain Malformation (AID 2283641)
Summary of the method: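 Brain malformation in Tropical 5D zebrafish was recorded as a binary endpoint after static compound exposure from early development to 120 hpf at 28C. Activity was analysed against DMSO as negative control.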

[8] = Tanguay_ZF_120hpf_SOMI_legacy: (Legacy) Oregon State University Tanguay Lab 120 Hour Post-fertilization zebrafish Assay for Somite Malformation (AID 2283647)
Summary of the method: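 5D WT zebrafish; chorion removed 4 hpf; 1 embryo/well from 6 hpf; static exposure to 120 hpf, 28C, 0.64% DMSO final. Endpoint: somite malformation, binary, brightfield. Mortality excluded.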

[9] = Tanguay_ZF_120hpf_OTIC_legacy: (Legacy) Oregon State University Tanguay Lab 120 Hour Post-fertilization zebrafish Assay for Otic Vesicle Malformation (AID 2283639)
Summary of the method: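 Embryos from 5D wild-type adults exposed in plates; DMSO 0.64% v/v final. Sealed, light-protected, 28C, static to 120 hpf. Otic vesicle malformation recorded as binary endpoint; gain-of-signal fitted vs DMSO.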

[10] = Tanguay_ZF_120hpf_PFIN_legacy: (Legacy) Oregon State University Tanguay Lab 120 Hour Post-fertilization zebrafish Assay for Pectoral Fin Malformation (AID 2283648);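 also: each larva judged yes or no for fin defect by brightfield with dead larvae skipped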
Summary of the method: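 Dechorionated Tropical 5D wild-type zebrafish embryos, one per well, statically exposed from 6 to 120 hpf at 28C with 0.64% DMSO final. Pectoral fin malformation scored present/absent by brightfield at 120 hpf; not scored in dead embryos.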

Measured: AC50

Cc1cc2c(cc1C(F)(F)F)N(C(=O)Nc1ccc(Oc3cccnc3C)nc1)CC2
not listed: [9] | [10]
inactive: all other assays above

c1ccc2n[nH]nc2c1
not listed: [8] | [10]
inactive: all other assays above

CC[C@@H]1C[C@H](N(Cc2cc(C(F)(F)F)cc(C(F)(F)F)c2)C(C)=O)c2cc(C(F)(F)F)ccc2N1C(=O)OC(C)C
not listed: [8] | [9] | [10]
inactive: all other assays above

CCN(Cc1cccc(S(=O)(=O)O)c1)c1ccc(C(=C2C=CC(=[N+](CC)Cc3cccc(S(=O)(=O)O)c3)C=C2)c2ccccc2S(=O)(=O)[O-])cc1
not listed: [7] | [10]
inactive: all other assays above

Oc1ccccc1
not listed: [8] | [9] | [10]
inactive: all other assays above

CCCCOC(=O)c1ccc(O)cc1
active: [1] 51.7 µM | [2] 45.1 µM | [3] 41.1 µM | [4] 24.9 µM | [5] 29.5 µM | [6] 35.5 µM | [7] 11.1 µM

NCc1cccc(C2CCN(C(=O)c3ccc(C#Cc4ccccc4F)o3)CC2)c1
not listed: [8] | [9] | [10]
inactive: all other assays above

CO[C@H]1/C=C/O[C@@]2(C)Oc3c(C)c(O)c4c(O)c(c(/C=N/N5CCN(C)CC5)c(O)c4c3C2=O)NC(=O)/C(C)=C\C=C\[C@H](C)[C@H](O)[C@@H](C)[C@@H](O)[C@@H](C)[C@H](OC(C)=O)[C@@H]1C
not listed: [7] | [8]
inactive: all other assays above

CC(C)(O)c1ccc(CNC(=O)c2cccnc2Oc2ccc3nonc3c2)cc1
inactive: all assays above

CCCCCCCCN(C)CCCCCCCC
not listed: [9] | [10]
inactive: all other assays above

NC(=O)c1nc(-c2cccc(-c3cc(F)ccc3OCC(F)(F)C(F)(F)F)c2)n[nH]1
active: [1] 26.8 µM | [2] 25.9 µM | [3] 9.38 µM | [4] 25.8 µM | [5] 28.7 µM | [6] 28.1 µM | [7] 26 µM

Cc1oc2c(NC(=O)c3c(Cl)cccc3Cl)cccc2c1C(C)(C)O
not listed: [8] | [10]
inactive: all other assays above

O=C(O)Cn1c(=O)n(Cc2ccc(Br)cc2F)c(=O)c2ccc(Cl)cc21
not listed: [8] | [10]
inactive: all other assays above

COc1cc(C(=O)NC2CCN(C)CC2)ccc1Nc1ncc2c(n1)N(C1CCCC1)CC(F)(F)C(=O)N2C
active: [2] 9.69 µM | [3] 10.1 µM | [4] 10.1 µM | [5] 34.6 µM | [6] 35.6 µM | [7] 12.3 µM
inactive: [1] | [9] | [10]

CCN(CC)C(=O)c1cc(S(=O)(=O)Cc2ccccc2)c(N2CCC(c3ccccc3)CC2)cc1N(CC)CCN(C)C
active: [2] 18.2 µM | [4] 18 µM | [7] 13.8 µM
not listed: [9] | [10]
inactive: all other assays above

O=CCCCC=O
not listed: [10]
inactive: all other assays above

Clc1ccccc1C(c1ccccc1)(c1ccccc1)n1ccnc1
inactive: [3] | [4]
active: [1] 14.6 µM | [2] 14.8 µM | [5] 1.2 µM | [6] 24.8 µM | [7] 87.3 µM

OC12N=C(c3ccccc3)SC1Cc1cc(Cl)ccc12 (configuration not stated)
inactive: [7]
active: [1] 47.3 µM | [2] 50 µM | [3] 11.1 µM | [4] 15.1 µM | [5] 45.3 µM | [6] 45.8 µM

OCCO
not listed: [8] | [9] | [10]
inactive: all other assays above

Oc1ccc2ccccc2c1
inactive: [6]
active: [1] 36.9 µM | [2] 55.2 µM | [3] 61.7 µM | [4] 34.8 µM | [5] 38.2 µM | [7] 10.3 µM

O=C1c2ccccc2C(=O)N1CCc1noc(-c2ccc(CN3CCCCCC3)s2)n1
not listed: [9] | [10]
inactive: all other assays above

CCCOC(=O)c1cc(O)c(O)c(O)c1
not listed: [8] | [10]
inactive: all other assays above

CCOC(=O)O[C@H](C)OC(=O)c1ccc2c(c1)cc(C(=O)NC1CCN(C(C)C)CC1)n2Cc1cc(-c2ccc(Cl)s2)on1
active: [4] 54.1 µM | [5] 47.6 µM
not listed: [10]
inactive: all other assays above

CN1C(=O)N(c2ccccc2Br)Cc2cnc(Nc3ccc4c(c3)OCC(CO)O4)nc21 (configuration not stated)
active: [1] 3.4 µM | [2] 2.03 µM | [3] 3.44 µM | [4] 2.27 µM | [5] 0.972 µM | [6] 2.66 µM
inactive: [9] | [7] | [8] | [10]

CCCCCCCCCCCO
not listed: [8] | [9] | [10]
inactive: all other assays above

CC(C)(c1cc(Br)c(O)c(Br)c1)c1cc(Br)c(O)c(Br)c1
not listed: [8] | [10]
inactive: all other assays above

Cc1c2ccccc2c(C)c2c1ccc1ccccc12
active: [6] 4.18 µM
not listed: [8] | [9] | [10]
inactive: all other assays above

Cc1ncc(CO)c(CO)c1O
not listed: [8] | [10]
inactive: all other assays above

COc1cccc([C@H](O)C2CCN(CCc3ccc(F)cc3)CC2)c1OC
active: [1] 44.9 µM | [2] 34 µM | [4] 45.8 µM | [6] 38.7 µM
inactive: [3] | [5] | [9] | [7]

CCCCCCCCOC(=O)c1cc(O)c(O)c(O)c1
not listed: [9] | [10]
inactive: all other assays above

CC(O)CC(C)(C)O (configuration not stated)
not listed: [9] | [10]
inactive: all other assays above

O=c1c(-c2ccc(O)cc2)coc2cc(O)cc(O)c12
not listed: [9] | [10]
inactive: all other assays above

O=C(O)Cc1cc(I)c(Oc2ccc(O)c(I)c2)c(I)c1
active: [2] 0.0871 µM | [4] 0.0814 µM | [5] 0.089 µM
not listed: [8]
inactive: all other assays above

CN(C[C@@H](CC[N+]12CCC(C3CCCCC3)(CC1)CC2)c1ccc(Cl)c(Cl)c1)C(=O)c1cc(C(F)(F)F)cc(C(F)(F)F)c1
not listed: [8] | [9] | [10]
inactive: all other assays above

CCCC(=O)OCCC(C)C
not listed: [8]
inactive: all other assays above
